# Test results as given in PubChem BioAssay.
# Several values for one entry are separate records, joined by “and”; a condition that tells them apart may be missing. Equal entries are not always repeated. Activity calls are given as the source filed them.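 How the source made its calls, unless noted: active means inhibition at or above 50% relative to wild type and mutant plate controls; inactive means inhibition below 50%.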
# Experiments:
# [1] = reduction of polyQ htt aggregates in cells – imaging, exon1htt(103Q)mCFP cells, high-content imaging, primary screen (AID 483;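 active means visual image review flags a hit and inhibition of aggregation exceeds 20%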;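 further: compound exposure lasted 3 days before fixation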;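 on nuclei count: percent of the per-plate median nuclei count of sample wells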); settings: exon1htt(103Q)mCFP cell line, aggregate imaging, at 2 µM; inhibition of aggregation: stronger effect = higher value; nuclei count: measured here: cell count, toxicity
# [2] = endothelial E-selectin expression blockers – imaging, HUVEC, immunofluorescence, MLSMR starter and 10KST1 sets, primary screen (AID 487;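 active means visually confirmed hit in the image check and inhibition above 20%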;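 on inhibition: signal is fraction of cell area covered by stained E-selectin grains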;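 on nuclei count: 100% = median nuclei count of all wells on the same plate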); settings: HUVEC TNFalpha-induced E-selectin immunofluorescence imaging, at 2 µM; inhibition: stronger effect = higher value; nuclei count: measured here: cell number, toxicity
# [3] = Primary imaging screen for DUSP6 inhibitors that restore phospho-Erk in transfected HeLa cells, chemical complementation (AID 609;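 active means compounds giving at least 50% inhibition in the cell-based MKP-3 phosphatase rescue imaging test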;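 on inhibition: phospho-Erk level distribution per well compared with pooled transfected vehicle control wells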); settings: HeLa MKP-3 transfected, phospho-Erk imaging KS statistic, at 10 µM, cells stimulated with TPA for 15 min
# [4] = target: Dual specificity protein phosphatase 6 (Homo sapiens) (UniProt Q16828); assay: as above; settings: HeLa MKP-3 transfected, phospho-Erk imaging KS statistic; at 10 µM; stronger effect = higher value; cells stimulated with TPA for 15 min
# [5] = target: Voltage-gated potassium channel subunit beta-2 (Rattus norvegicus) (UniProt P62483); assay: inhibitors of rat Kvbeta2 reductase activity – biochemical, NADPH fluorescence, primary screen (AID 622;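 active means fluorescence slope higher than the sample average by over 3 SD, cut at about -0.22 in these data, passing the limit was not always enough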;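 further: slope of raw intensity against log time taken from 70 to 1610 s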); settings: recombinant KvBeta, 4-cyanobenzaldehyde reduction, at 10 µM, stronger effect = higher value
# [6] = target: Voltage-gated potassium channel subunit beta-2 (Rattus norvegicus) (UniProt P62483); assay: enhancers of rat Kvbeta2 NADPH turnover – biochemical, NADPH fluorescence, primary screen (AID 623;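 active means NADPH fluorescence slope more negative than the mean of all samples by about 3 SD, 99.7% confidence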;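 further: fluorescence intensity change per second fitted from 20 to 320 s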); settings: Recombinant KvBeta, NADPH fluorescence decrease slope, 10 min; at 10 µM; stronger effect = lower value
# [7] = target: Alpha-2C adrenergic receptor (Homo sapiens) (UniProt P18825); assay: compounds altering alpha2C-coupled GIRK flux – cell-based, HEK293 alpha2C/GIRK1/2, thallium flux, primary screen (AID 624;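 active means fluorescence slope after compound addition differing from the mean of all screened samples at 99.7% confidence, in either direction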;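 further: slope of fluorescence ratio to pre-addition baseline per second over 15 to 24 s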); settings: thallium flux BTC fluorescence, at 10 µM, actives lie on both sides
# [8] = inhibitors of larval lipid processing in zebrafish, primary screen, whole organism, PED6 fluorescence, gall bladder and intestine (AID 686;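 active means a full or partial loss of lipid-probe fluorescence in the fish gall bladder, intestine or both, judged by eye; inactive means no fluorescence loss, or compound toxic to the fish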;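 further: larvae 5 to 7 days old with five fish per well; signal comes from phospholipase A2 cleavage of quenched PED6 carried via bile; overnight exposure to compound and PED6 before scoring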); settings: Zebrafish larvae PED6 lipid processing, fluorescence scoring; screened at 20 µM (by protocol)
# [9] = loss of swimming-algae plug formation – whole organism, Chlamydomonas reinhardtii, WT vs cilia-less mutant, absorbance, 96-well, primary screen (AID 463189); settings: Chlamydomonas reinhardtii gravitaxis, OD600 absorbance, 2 days; at 10 µM; stronger effect = higher value;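 further: 0% = wild type cc124 cells in DMSO and 100% = ciliumless bld1 mutant cells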
# [10] = blockers of RIG-like receptor reporter activation – cell-based, Sendai virus stimulus, luciferase, 10K MLSCN set, TLR/RLR signaling modifier project, primary screen (AID 602276;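 active means inhibition at or above 50% at 10 µM; inactive means inhibition below 50%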;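 further: firefly luciferase from ISG56 promoter only with Renilla not read in this screen; 0% = Sendai virus plus DMSO and 100% = medium plus DMSO without virus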); settings: HEK293 RL24 IRF3 luciferase reporter, at 10 µM, stronger effect = higher value
# [11] = TLR3 IRF3 reporter activation blockers – cell-based, poly I:C stimulus, luciferase, 10K MLSCN set, primary screen (AID 602277;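 active means inhibition of the reporter signal at or above 50%; inactive means inhibition below 50%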); settings: HEK293-TLR3 RL24 IRF3 luciferase reporter, at 10 µM, stronger effect = higher value
# [12] = target: Muscarinic acetylcholine receptor M4 (Homo sapiens) (UniProt P08173); assay: M4-linked GIRK flux change, two-sided – cell-based, HEK293 M4/GIRK, thallium flux, BTC-AM, M4 allosteric agonist project, primary screen (AID 625;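 active means fluorescence slope after compound addition differing from the mean of all tested samples at 99.7% confidence, mostly higher but some lower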;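 further: thallium influx through GIRK channels coupled to M4 in HEK293 cells with BTC-AM dye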); settings: at 10 µM, actives lie on both sides
# [13] = measured here: cell density z-score
# [14] = measured here: nuclear c-Myc green intensity z-score
# [15] = measured here: nuclear pErk red intensity z-score, stronger effect = higher value
# Chain of Alpha-2C adrenergic receptor (Homo sapiens) (P18825 whole entry, looked up): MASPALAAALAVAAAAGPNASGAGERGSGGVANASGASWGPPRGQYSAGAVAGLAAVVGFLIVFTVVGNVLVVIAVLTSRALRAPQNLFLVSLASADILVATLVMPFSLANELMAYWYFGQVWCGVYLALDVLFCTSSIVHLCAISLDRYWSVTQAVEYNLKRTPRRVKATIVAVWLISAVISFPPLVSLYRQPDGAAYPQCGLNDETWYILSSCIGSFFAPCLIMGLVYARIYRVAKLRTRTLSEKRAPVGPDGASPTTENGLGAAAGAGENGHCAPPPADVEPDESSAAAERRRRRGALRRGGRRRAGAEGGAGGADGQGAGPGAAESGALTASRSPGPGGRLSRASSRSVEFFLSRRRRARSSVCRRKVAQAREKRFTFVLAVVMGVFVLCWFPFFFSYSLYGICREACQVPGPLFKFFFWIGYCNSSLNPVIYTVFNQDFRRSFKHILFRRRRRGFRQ
# Chain of Dual specificity protein phosphatase 6 (Homo sapiens) (Q16828 whole entry, looked up): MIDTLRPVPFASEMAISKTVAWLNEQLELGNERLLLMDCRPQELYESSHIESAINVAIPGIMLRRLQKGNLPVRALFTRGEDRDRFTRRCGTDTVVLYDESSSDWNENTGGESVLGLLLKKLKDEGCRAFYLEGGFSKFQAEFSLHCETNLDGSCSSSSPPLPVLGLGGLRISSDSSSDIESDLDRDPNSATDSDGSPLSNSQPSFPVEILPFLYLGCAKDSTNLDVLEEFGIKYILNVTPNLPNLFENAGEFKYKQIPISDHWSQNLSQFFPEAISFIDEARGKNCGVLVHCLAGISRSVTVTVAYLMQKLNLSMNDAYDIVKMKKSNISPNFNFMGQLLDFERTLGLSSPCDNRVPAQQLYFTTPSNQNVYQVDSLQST
# Chain of Voltage-gated potassium channel subunit beta-2 (Rattus norvegicus) (P62483 whole entry, looked up): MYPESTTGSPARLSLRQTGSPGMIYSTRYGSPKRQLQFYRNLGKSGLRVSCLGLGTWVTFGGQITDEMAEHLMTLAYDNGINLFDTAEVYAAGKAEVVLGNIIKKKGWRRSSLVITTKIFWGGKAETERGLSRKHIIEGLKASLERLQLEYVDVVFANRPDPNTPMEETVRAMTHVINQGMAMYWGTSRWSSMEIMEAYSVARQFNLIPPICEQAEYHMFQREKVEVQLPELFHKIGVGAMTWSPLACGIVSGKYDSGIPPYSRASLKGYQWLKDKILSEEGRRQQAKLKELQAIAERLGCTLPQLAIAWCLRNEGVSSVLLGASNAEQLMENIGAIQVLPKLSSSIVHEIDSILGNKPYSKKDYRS
# Chain of Muscarinic acetylcholine receptor M4 (Homo sapiens) (P08173 whole entry, looked up): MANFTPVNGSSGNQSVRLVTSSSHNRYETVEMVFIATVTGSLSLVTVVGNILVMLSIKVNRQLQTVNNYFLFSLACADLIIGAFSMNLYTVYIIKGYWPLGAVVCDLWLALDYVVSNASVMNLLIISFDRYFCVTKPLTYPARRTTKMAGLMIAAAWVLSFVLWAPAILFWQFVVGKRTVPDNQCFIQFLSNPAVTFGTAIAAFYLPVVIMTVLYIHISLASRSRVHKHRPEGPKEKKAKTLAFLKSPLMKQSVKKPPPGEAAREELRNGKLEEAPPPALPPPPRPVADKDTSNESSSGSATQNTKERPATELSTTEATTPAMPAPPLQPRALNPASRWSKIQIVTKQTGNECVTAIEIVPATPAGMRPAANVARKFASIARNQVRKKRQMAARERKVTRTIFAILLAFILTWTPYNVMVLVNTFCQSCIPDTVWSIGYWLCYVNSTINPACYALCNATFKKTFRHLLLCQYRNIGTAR
Compound,inhibition of aggregation [1],nuclei count [1] [%],inhibition [2],nuclei count [2] [%],"z-score [3, 13]","z-score [3, 14]","z-score [3, 15]",inhibition [4],fluorescence slope [5],NADPH fluorescence slope [6],slope [7],outcome [8],inhibition [9],inhibition [10],inhibition [11],fluorescence slope [12]
COc1ccc(CN(CCN(C)C)c2ccccn2)cc1,-1.2% (inactive),105,-37.9% (inactive),113,-0.442,-0.558,1.54,3.45% (inactive),-0.507 (inactive),9.4e-06 (inactive),0.00533 (inactive),inactive,3.64% (inactive) and 20.5% (inactive),16.8% (inactive),30.1% (inactive),
O=c1[nH]c2ccccc2n1CCCN1CCN(C(c2ccccc2)c2ccccc2)CC1,0% (inactive),107,-139% (inactive),123,-0.406,-0.951,1.42,1.48% (inactive),-0.492 (inactive),1.6e-07 (inactive),0.00471 (inactive),inactive,0.779% (inactive) and 19.8% (inactive),18.3% (inactive),35.4% (inactive),
C[N+](C)(C)CCCCCCCCCC[N+](C)(C)C,-3.9% (inactive),89.1,-38.7% (inactive),126,-0.332,-0.124,-0.205,7.39% (inactive),-0.47 (inactive),-5.9e-05 (inactive),0.00465 (inactive),inactive,0.674% (inactive) and 0.681% (inactive),-7.67% (inactive),7.68% (inactive),
CCCc1cc(=O)[nH]c(=S)[nH]1,6.2% (inactive),105,-113% (inactive),126,0.461,-0.47,-0.798,15.3% (inactive),-0.468 (inactive),-6.3e-05 (inactive),0.00437 (inactive),inactive,-10.4% (inactive),10.3% (inactive),30.1% (inactive),
CN1Cc2c(N)cccc2C(c2ccccc2)C1 (stereo not given),5.1% (inactive),95.3,-73% (inactive),131,-0.942,0.0925,1.7,3.45% (inactive),-0.505 (inactive),-5.7e-05 (inactive),0.00524 (inactive),inactive,70.5% (active) and 60.3% (active),9.51% (inactive),22.5% (inactive),
N[C@@H](Cc1cc(I)c(Oc2ccc(O)c(I)c2)c(I)c1)C(=O)O,2.4% (inactive),100,-50.6% (inactive),107,1.52,-0.0364,-0.441,9.37% (inactive),-0.512 (inactive),-3.3e-05 (inactive),0.00387 (inactive),inactive,36.6% (inactive),20.4% (inactive),29.6% (inactive),
CN(C)CCCN1c2ccccc2Sc2ccc(C(F)(F)F)cc21,12.5% (inactive),99.9,-14.6% (inactive),95.5,-0.783,0.801,-0.407,13.3% (inactive),-0.487 (inactive),-8.7e-05 (inactive),0.00341 (inactive),inactive,81.9% (active) and 163% (active),18% (inactive),38.3% (inactive),
COc1cc(C2C(C#N)=C(N)Oc3cc(N)ccc32)cc(OC)c1OC (stereo not given),-94.1% (inactive),1.6,-83.7% (inactive),80.5,0.957,-0.28,-0.643,2.92% (inactive),-0.434 (inactive),1e-06 (inactive),0.00523 (inactive),inactive,4.51% (inactive),46.4% (inactive),88.5% (active),
CN(C)CCOC(C)(c1ccccc1)c1ccccn1 (stereo not given),21.5% (inactive),111,-17.5% (inactive),132,-0.381,0.211,-0.829,33% (inactive),-0.52 (inactive),2.3e-06 (inactive),0.00491 (inactive),inactive,-2.11% (inactive) and -8.4% (inactive),2.29% (inactive),19.2% (inactive),
COC(=O)Nc1nc2ccc(C(=O)c3ccccc3)cc2[nH]1,-1.2% (inactive),34.6,-48.7% (inactive),112,1.8,-0.197,-0.901,21.2% (inactive),-0.437 (inactive),-9.9e-05 (inactive),0.0038 (inactive),inactive,-3.25% (inactive),17.6% (inactive),46.8% (inactive),
CCc1oc2ccccc2c1C(=O)c1cc(Br)c(O)c(Br)c1,-4.4% (inactive),98,-113% (inactive),132,0.0952,0.368,0.987,17.3% (inactive),-0.429 (inactive),3.1e-06 (inactive),0.00421 (inactive),inactive; toxic,129% (active),18.5% (inactive),30.1% (inactive),
Cc1cc(C(C)(C)C)cc(C)c1CC1=NCCN1,8.7% (inactive),94.6,-76.9% (inactive),129,0.444,-0.489,-0.727,5.79% (inactive),-0.464 (inactive),-7.1e-05 (inactive),0.00474 (inactive),inactive,-10% (inactive) and -5.2% (inactive),2.07% (inactive),45.9% (inactive),
O=C(c1ccc(F)cc1)C1CCN(CCn2c(=O)[nH]c3ccccc3c2=O)CC1,-3.2% (inactive),96.4,-46.9% (inactive),112,0.976,0.365,0.163,14.6% (inactive),-0.453 (inactive),-6.9e-05 (inactive),0.00505 (inactive),inactive,4.84% (inactive) and -9.28% (inactive),0.811% (inactive),31.8% (inactive),
CCc1nc(N)nc(N)c1-c1ccc(Cl)cc1,-35.2% (inactive),76.3,-93.1% (inactive),108,-1.21,2.44,-0.22,12.4% (inactive),-0.503 (inactive),1.5e-05 (inactive),0.00459 (inactive),inactive,37.1% (inactive),18.7% (inactive),-1.71% (inactive),
CN(C)CCCC1(c2ccc(F)cc2)OCc2cc(C#N)ccc21 (stereo not given),-40.9% (inactive),103,-57.3% (inactive),141,-1.47,-1.41,2.05,-9.66% (inactive),-0.453 (inactive),1.8e-06 (inactive),0.00413 (inactive),inactive,8.33% (inactive) and 1.25% (inactive),1.82% (inactive),18.9% (inactive),
CC(=O)OCC1=C(C(=O)O)N2C(=O)[C@@H](NC(=O)Cc3cccs3)[C@H]2SC1,-14.4% (inactive),85.4,-35% (inactive),116,-0.65,-0.0505,-0.555,17.3% (inactive),-0.429 (inactive),-5.9e-05 (inactive),0.00483 (inactive),inactive,7.69% (inactive) and 18.3% (inactive),10.9% (inactive),35.2% (inactive),
CC(=O)N[C@@H](CS)C(=O)O,7.3% (inactive),104,-49.2% (inactive),120,0.131,-1.67,0.657,1.48% (inactive),-0.543 (inactive),-3.7e-05 (inactive),0.0055 (inactive),inactive,3.13% (inactive) and -2.25% (inactive),11.9% (inactive),21% (inactive),
CCOC(=O)c1cc2c(=O)n3cccc(C)c3nc2n(CCc2ccccc2)c1=N,-9% (inactive),86.6,-145% (inactive),116,-0.746,0.0077,0.78,-16.8% (inactive),-0.42 (inactive),-2e-05 (inactive),,inactive,150% (active),12% (inactive),28.5% (inactive),0.00314 (inactive)
CC(=O)Nc1c(I)c(NC(C)=O)c(I)c(C(=O)O)c1I,21.1% (inactive),102,-43.7% (inactive),126,0.431,0.292,-0.145,11.3% (inactive),-0.491 (inactive),-2.1e-05 (inactive),0.00549 (inactive),inactive,0.515% (inactive),-2.38% (inactive),5.34% (inactive),
COc1cc2nc(N3CCN(C(=O)C4COc5ccccc5O4)CC3)nc(N)c2cc1OC (stereo not given),-4.2% (inactive),100,-103% (inactive),123,0.0825,-0.753,-0.892,-0.493% (inactive),-0.435 (inactive),-3.3e-05 (inactive),0.00431 (inactive),inactive,-6.99% (inactive) and 1.78% (inactive),5.11% (inactive),24.7% (inactive),
CN(C)CCCN1c2ccccc2Sc2ccccc21,3.5% (inactive),100,3.6% (inactive),110,0.654,0.845,-0.156,11.3% (inactive),-0.511 (inactive),-7e-05 (inactive),0.00267 (inactive),inactive,8.93% (inactive) and 48% (inactive),6.01% (inactive),34.6% (inactive),
